What all share (assay): NCI-60 one-dose screen, 48 h (100 = growth as untreated, 0 = no growth, -100 = all killed)
The subject of assay [1] is HCT-15 colon. The following applies: 10 µM unless noted.
Assay [2] has as its system HT29 colon. The following applies: 10 µM unless noted.
Assay [3] has as its system SNB-75 CNS. The following applies: 10 µM unless noted.
For assay [4], the system named is SNB-19 CNS. The following applies: 10 µM unless noted.
For assay [5], the system named is U251 CNS. The following applies: 10 µM unless noted.
Assay [6] deals with PC-3 prostate. The following applies: 10 µM unless noted.
For assay [7], the system named is SK-MEL-5 melanoma. The following applies: 10 µM unless noted.
In assay [8] the test system is UACC-62 melanoma. The following applies: 10 µM unless noted.
Assay [9] relates to LOX IMVI melanoma. The following applies: 10 µM.
The subject of assay [10] is SK-MEL-28 melanoma. The following applies: 10 µM unless noted.

The panel holds about 83,000 compounds, 20% with a hit somewhere; the sample as a whole holds those more often.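 Method: cells in 96-well plates; compound added at one concentration; 48 h incubation; percent growth measured; values under 10 scored active.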 Values without a mark were called inactive. Activity calls are given as the source filed them.

With `CC(C)c1ccccc1NC(=O)N1CCC(C(C)C)CC1`, the growth in assay [1] was 110%; in [2] it was 107%; in assay [3] it was 89.3%; in assay [4] it was 107%; in [5] it was 98.1%; in assay [6], 97.9%. For the same compound, the growth is 97.4% in [7], 105% in assay [8], 103% in [9] and 106% in [10].

On to `COc1c(CNC(=O)CCl)cc2[nH]c(C)cc2c1CNC(=O)CCl`, for which the growth was 70.5% in [1]; 38.3% in [2]; 69.6% in [3]; 83.5% in [4]; 10.3% in [5]; 67.9% in [6]. The growth in [7] is 44.1%; in assay [8] it was 30.6%; in assay [9], 34%; in [10], 63.2%.

As to `CCN(Cc1ccc(Cl)c(Cl)c1)c1ccc2nc(N)nc(N)c2c1C`, the growth in assay [1] is -82.1% (active); in assay [2] it was -79.1% (active); in [3], -94.7% (active); in [4] it was -97.4% (active); in [5], -92% (active); in assay [6] it was -62.2% (active). Also, the growth in assay [7] was -98.2% (active); in assay [8] it was -86.1% (active); in [9], -87.5% (active); in [10] it was -95.4% (active).

In the case of `S=C(Sc1ccc(Cl)cc1)Sc1ccc(Cl)cc1`, the growth in assay [1] is 3.17% (active); in assay [2] it was 4.96% (active); in [3], 46%; in assay [4], 83.9%; in assay [5] it was -43% (active); in assay [6] it was 9.49% (active). For the same compound, the growth in assay [7] was 65.9%; in [8], -47% (active); in [9], -100% (active); in [10], -64.2% (active).

As for `O=C(c1ccccc1)c1ccc(-c2ccc(O)cc2)cc1`, the growth in assay [1] was 57%; in [2], 120%; in [3], 43.5%; in [4], 59.7%; in [5] it was 37.3%; in [6], 76.8%. In addition, the growth in [7] is 23.6%; in assay [8] it was 48.5%; in assay [9], 73.4%; in [10], 75.1%.

`Nc1ncnc2c1ncn2C1OC(CO)C2OC21` (stereo not given): the growth in assay [1] is 108%; in assay [2], 101%; in [3] it was 106%; in [4], 118%; in assay [5], 95.7%; in assay [6] it was 95.8%. Also, the growth in assay [7] is 101%; in assay [8] it was 100%; in [9] it was 99.2%; in assay [10], 111%.

In the case of `Cc1ccc(N)c(S(=O)(=O)O)c1`, the growth was 103% in assay [1]; 96.1% in assay [2]; 75.6% in assay [3]; 99.5% in [4]; 104% in [5]; 107% in assay [6]. The growth was 98.1% in assay [7], 98.9% in assay [8], 104% in assay [9] and 126% in assay [10].

In the case of `CC(=O)NNC(=S)N/C=C/c1c(C)ccc([N+](=O)[O-])c1[N+](=O)[O-]`, the growth is 96.5% in assay [1]; 105% in [2]; 88.5% in assay [3]; 113% in assay [4]; 112% in [5]; 97.2% in assay [6]. Further, the growth was 105% in assay [7], 98.5% in assay [8], 96% in assay [9] and 101% in assay [10].

As for `COC(c1ccc2c(c1)OCO2)C(C)Br` (stereo not given), the growth is 103% in assay [1]; 88.8% in assay [2]; 76.6% in assay [3]; 101% in [4]; 96.9% in [5]; 69.3% in [6]. In addition, the growth in assay [7] is 104%; in [8], 94.6%; in [9] it was 92.3%; in [10] it was 103%.

As to `ClCC(Cl)C1CCC(Cl)C(Cl)C1` (stereo not given), the growth in assay [1] was 99%; in assay [2] it was 103%; in assay [3], 89.6%; in [4] it was 99.8%; in assay [5] it was 99.6%; in assay [6], 102%. Moreover, the growth in assay [7] is 105%; in assay [8], 103%; in [9], 95.9%; in assay [10], 103%.

For the compound `CN(C)c1ccc2nc3ccc(=[N+](C)C)cc-3oc2c1`, the growth in [1] is 33.3%; in [2] it was 33.2%; in assay [3], 71.3%; in [4], 14.2%; in assay [5], -29.1% (active); in [6], 11.4%. Also, the growth in [7] was 23.5%; in assay [8] it was 39.5%; in [9], 12.2%; in assay [10], 66.6%.

Regarding `O=C(c1cccc(C(=O)c2ccc3c4c(cccc24)C(=O)N(c2ccccc2)C3=O)c1)c1ccc2c3c(cccc13)C(=O)N(c1ccccc1)C2=O`, the growth in [1] was 101%; in [2], 106%; in [3] it was 93.4%; in assay [4], 111%; in assay [5] it was 89.3%; in assay [6], 82.3%. Moreover, the growth in assay [7] is 84.4%; in assay [8], 84.7%; in [9], 91.2%; in [10], 109%.

For `CC12CCC3c4ccc(O)cc4CCC3C1CCC2=O` (stereo not given), the growth in assay [1] is 101%; in assay [2], 96.4%; in assay [3] it was 93.4%; in [4], 98.2%; in assay [5] it was 101%; in [6], 85.3%. The growth was 101% in [7], 94.6% in assay [8], 103% in assay [9] and 106% in assay [10].

As for `O=C(CCl)Nc1ccccc1SCc1cc(Cl)cc2c1OCOC2`, the growth in assay [1] is 88.5%; in [2] it was 82.5%; in assay [3], 73.9%; in [4], 99.5%; in assay [5], 88.9%; in assay [6] it was 82.2%. Besides, the growth in assay [7] was 63.3%; in assay [8] it was 81.2%; in assay [9] it was -76% (active); in [10] it was 94%.

For the compound `Cc1[nH]n(-c2ccccc2)c(=O)c1C=NC(=S)C(N)=S`, the growth in [1] was 99.3%; in assay [2] it was 111%; in assay [3], 87.5%; in assay [4] it was 96.8%; in assay [5] it was 100%; in assay [6] it was 85.8%. In addition, the growth in assay [7] is 99.3%; in assay [8] it was 93%; in assay [9], 99.7%; in [10] it was 110%.

The record behind these values is PubChem BioAssay (NCI).
